In PubChem BioAssay (NCI) one finds growth data, which are given here for 14 compounds.

Compounds without any hit were thinned out: in the full panel of roughly 83,000, 20% have a hit.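 Step 1: grow cells in 96-well plates. Step 2: add test compound at a single concentration. Step 3: incubate 48 h. Step 4: record percent growth.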 A number with no mark means an inactive call. How the source made its calls: active means growth percent below 10; inactive means the rest.

In this assay the test system is SW-620 colon. Nature of the assay: NCI-60 one-dose screen, 48 h (100 = growth as untreated, 0 = no growth, -100 = all killed). As to conditions: 10 µM unless noted.
On to `CN(C)CCCNC(=O)c1cncnc1Nc1ccc2c(ccn2Cc2cccc(F)c2)c1`, for which the growth is 88.3%.
The value for `CCOC(=O)/C(=C(/C)NCC(C)C)c1cc(O)c(O)c2c(C)cc(=O)[nH]c12` was 31.8%; that for `COc1ccc(Nc2ncc(C#N)c(NCCCNC(=O)C3CCC3)n2)cc1` was 41.5%; that for `C=C1SC(=Nc2ccccc2Cl)N(C(=O)c2sc3ccccc3c2Cl)C1(C)C` was 68%.
Next, `CN1CC(c2ccc(Br)cc2)C(C(=O)c2ccc(Br)cc2)C12C(=O)Nc1ccccc12` (centres undefined): 72%; `CC(C)Cc1nc(Nc2ccccc2)[nH]c(=O)c1C#N`: 70.3%; `CC(C)(C)c1ccc(S(=O)(=O)Oc2ccc(-c3sc4cc(OS(=O)(=O)c5ccc(C(C)(C)C)cc5)ccc4c3C(=O)c3ccc(OCCN4CCCCC4)cc3)cc2)cc1`: 101%.
With `Nc1ncccc1O`, the growth is 51%.
In the case of `COc1cc(C[C@H]2COc3cc(O)cc(O)c3C2=O)ccc1O`, the growth is 23.1%.
As to `CCN(CC)C(=O)CC1=C(C)/C(=C/c2[nH]c(-c3ccc[nH]3)cc2OC)N=C1C`, the growth was 15.2%.
Next, `COc1ccc(C2CC(c3ccccc3)=NN2C(=O)c2cc(OC)c(OC)c(OC)c2)cc1O` (centres undefined): 32.1%; `C[C@@H]1CN(c2cnc(C(=O)Nc3cc(F)cc4cccnc34)cn2)C[C@H](C)N1`: 46.2%; `O=C(Nc1cc(Cl)ccc1O)c1ccccc1Nc1ccnc(C(F)(F)F)c1`: 15%.
For the compound `O=c1ccc2ccc(OCCN3CCCCC3)cc2o1`, the growth was 93.9%.
